Test results from PubChem BioAssay AID430 (Sanford-Burnham Center for Chemical Genomics, 2006).
Among all 63,000 compounds or so, about 1,100 (1.7%) were called active. No stated cut-off is given here; in the data, active means cytotoxicity above about 50%; inactive means the rest. What follows is part of a selection rich in actives, with near analogues and random picks from the rest. Potency and affinity values are given separately.

Test: HPDE-C7 pancreatic duct cell viability loss – fluorescence, HTS (AID 430);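 further: cells exposed to compound for 48 hours before viability readout; 0% = vehicle and 100% = reference cytotoxic drug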
Conditions: HPDE-C7 pancreatic duct cells viability, at 10 µM, stronger effect = higher value
With `c1ccc(-n2nnnc2Oc2cccc3cccnc23)cc1` the cytotoxicity was 19.3% (inactive).
In the case of `CC(=O)c1c(C)[nH]c(C)c1C(C)=O`, the cytotoxicity is reported as -8.7% (inactive).
In the case of `COC(=O)c1c(NC(=O)CN2CCCC(C)C2)c2c(C)cccc2n1C` (centres undefined), the cytotoxicity is reported as -3.9% (inactive).
With `CC(=O)NC1(c2cccc(F)c2)CCN(C(=O)Nc2ccc(C#N)cc2)CC1` the cytotoxicity was -15% (inactive).
With `CC(C)(C)c1ccccc1OCCCCCNCCO` the cytotoxicity was 9.8% (inactive).
For `CCCCCC(=O)Nc1ccc2oc(-c3cncc(Br)c3)nc2c1`, the cytotoxicity was -3.1% (inactive).
In the case of `COc1ccccc1C(=O)NCc1ccncc1`, the cytotoxicity is reported as -7.2% (inactive).
With `COc1ccc(C(C(=O)OC(C)CN(C)C)c2ccccc2)cc1` (centres undefined) the cytotoxicity was 4.3% (inactive).
In the case of `COc1cccc(N2CC(O)=C(c3nc4ccccc4c(=O)[nH]3)C2=N)c1`, the cytotoxicity is reported as 54.2% (active).
In the case of `CCOc1ccc(Nc2cc(C)nc(-n3nc(C)cc3C)n2)cc1`, the cytotoxicity is reported as 49.1% (inactive).
For `O=C(Nc1ccc(OC(=O)c2ccco2)cc1)c1ccco1`, the cytotoxicity was -10.9% (inactive).
In the case of `CCOc1ccc(N(CC(=O)Nc2ccccc2C)S(=O)(=O)c2c(C)noc2C)cc1`, the cytotoxicity is reported as 65.3% (active).
With `CCCCCCOC(=O)C(C#N)c1nc2ccccc2nc1N1CCN(C)CC1` (centres undefined) the cytotoxicity was 64.2% (active).
In the case of `CC(=O)CSc1ncnc2nc[nH]c12`, the cytotoxicity is reported as 5.4% (inactive).
With `Cc1oc(-c2ccc(Cl)cc2)nc1CN1CCC(C(=O)NCc2cccnc2)CC1` the cytotoxicity was -28.8% (inactive).
With `CSc1ccccc1NC(=O)c1cnc2scc(C)n2c1=O` the cytotoxicity was -4.8% (inactive).
For `CCCC(=O)c1ccc(N2CCN(C(=O)c3ccc(Br)cc3)CC2)c(F)c1`, the cytotoxicity was -6.3% (inactive).
For `N#Cc1c(NC(=O)c2cc(C3CC3)on2)sc2c1CCC2`, the cytotoxicity was 65.1% (active).
For `Oc1ccccc1-c1cc(-c2cccc(F)c2)n[nH]1`, the cytotoxicity was 3.1% (inactive).
In the case of `O=C(O)C1C2C=CC3(CN(Cc4ccccn4)C(=O)C13)O2` (centres undefined), the cytotoxicity is reported as 63.6% (active).
In the case of `CCOC(=O)c1sc(NC(=O)CSc2n[nH]c(-c3ccccc3)n2)c(C#N)c1C`, the cytotoxicity is reported as 4.4% (inactive).
In the case of `COCCN(CCOC)S(=O)(=O)c1ccc(C(=O)Nc2nnc(C)o2)cc1`, the cytotoxicity is reported as -6.2% (inactive).
For `CC1(C)Cc2c(sc3c2c(=N)n(Cc2ccco2)c(=O)n3CC(=O)Nc2ccccc2)CO1`, the cytotoxicity was 5.3% (inactive).
With `CCCCOCCCNC(=O)Cc1cccs1` the cytotoxicity was -16.7% (inactive).
With `O=C(O)COc1ccc(C(=O)Cc2ccc3c(c2)OCCCO3)c(O)c1` the cytotoxicity was -8.7% (inactive).
In the case of `COc1ccc(NC(C)=O)cc1NC(=O)CSc1nnc(-c2ccccc2)n1N`, the cytotoxicity is reported as -1.2% (inactive).
With `c1coc(C2Nc3cccc4cccc(c34)N2)c1` the cytotoxicity was 4.2% (inactive).
For `COc1ccccc1N1CC(C(=O)OCC(=O)c2ccc(F)cc2)CC1=O` (centres undefined), the cytotoxicity was -16.4% (inactive).
With `CC(=O)c1ccc(C(=O)Nc2nnc(-c3ccc(Cl)cc3)o2)cc1` the cytotoxicity was 66.8% (active).
With `CCOC(=O)C1CCN(C(=O)c2cc(S(=O)(=O)N3CCOCC3)c(Cl)cc2Cl)CC1` the cytotoxicity was 3.3% (inactive).
For `N#CCSc1nc2cc(C(=O)N3CCCC3)ccc2c(=O)n1Cc1ccccc1`, the cytotoxicity was -0.6% (inactive).
For `CC(=O)c1sc(-c2c(C)nc3sccn23)nc1C1CCCC1`, the cytotoxicity was 4.9% (inactive).
In the case of `O=C(c1cnn2c(C(F)(F)F)cc(-c3ccco3)nc12)N1CCCc2ccccc21`, the cytotoxicity is reported as 4.7% (inactive).
With `Cn1c(N2CCN(c3ccccn3)CC2)nc2c1c(=O)n(Cc1ccc(Cl)cc1)c(=O)n2C` the cytotoxicity was 66.4% (active).
For `CCOC(=O)c1c(NC(C)=O)sc2c(O)c(CN3CCN(CC)CC3)ccc12`, the cytotoxicity was 68% (active).
With `COc1ccc2nc(-c3ccccc3)[nH]c2c1` the cytotoxicity was -3.7% (inactive).
In the case of `CC(NC(=O)CC12CC3CC(CC(C3)C1)C2)C(=O)O` (centres undefined), the cytotoxicity is reported as 3% (inactive).
With `O=C(c1ccc(F)cc1)C1CCN(CCn2c(=O)[nH]c3ccccc3c2=O)CC1` the cytotoxicity was 5.4% (inactive).
In the case of `CSc1nc2cc(F)c(F)cc2n1C`, the cytotoxicity is reported as -9.5% (inactive).
In the case of `Nc1nnnn1/N=C/C=C/c1ccccc1`, the cytotoxicity is reported as -7.1% (inactive).
With `O=S(=O)(c1cccc2nsnc12)N1CCN(c2ncccn2)CC1` the cytotoxicity was -8.5% (inactive).
With `Cc1c(NC(=O)c2ccc(Br)o2)c(=O)n(-c2ccccc2)n1C` the cytotoxicity was -3.4% (inactive).
For `CCOC(=O)N1CCN(C(=O)CCn2c(=S)[nH]c3cc(OCC)c(OCC)cc3c2=O)CC1`, the cytotoxicity was 1.3% (inactive).
In the case of `CCOC(=O)c1sc(Nc2nc3c(OC)cccc3s2)nc1C`, the cytotoxicity is reported as 63.9% (active).
In the case of `CCOC(=O)c1cc(C)n(CCc2ccccc2)c1C`, the cytotoxicity is reported as -7.6% (inactive).
With `CCOc1cccc(-c2nnc3sc(-c4ccco4)nn23)c1` the cytotoxicity was 21.5% (inactive).
With `O=C(NC1CCS(=O)(=O)C1)c1cn(-c2ccccc2)nc1-c1ccccc1` (centres undefined) the cytotoxicity was 59.8% (active).
In the case of `CCOc1cc(C2c3c(n[nH]c3C)C(=O)N2c2ccc(Br)cc2)ccc1O` (centres undefined), the cytotoxicity is reported as 15.4% (inactive).
In the case of `Nc1nnc(SCc2ccc(F)cc2)s1`, the cytotoxicity is reported as -16.7% (inactive).
For `CCc1c(C(=O)Nc2ccc(S(=O)(=O)N3CCOCC3)cc2)csc1C`, the cytotoxicity was 11% (inactive).
For `CC(C)NC(=O)c1cnc(N2CCN(c3ccccn3)CC2)c2ccccc12`, the cytotoxicity was -9.4% (inactive).
In the case of `CCc1[nH]nc2c1C(c1cccc(OC(=O)N3CCOCC3)c1)C(C#N)=C(N)O2` (centres undefined), the cytotoxicity is reported as -34.3% (inactive).
For `O=C(c1ccc(Cl)cc1)C1CCN(C(=O)NC2CCCCC2)CC1`, the cytotoxicity was -11.6% (inactive).
With `CC(=O)NC(c1ccco1)c1ccc2cccnc2c1O` (centres undefined) the cytotoxicity was 31.1% (inactive).
In the case of `O=c1[nH]c2ccccc2n1CCCOc1ccccc1`, the cytotoxicity is reported as 5% (inactive).
In the case of `COc1cccc(-c2nnc(NC(=O)c3ccc(S(=O)(=O)N4CCOCC4)cc3)o2)c1`, the cytotoxicity is reported as 13.7% (inactive).
For `C/C(=N\O)C1/C(=N/O)CC2C1C2(C)C` (centres undefined), the cytotoxicity was -4.3% (inactive).
With `CCN1C(=O)c2ccccc2S(=O)(=O)c2ccc(C(=O)NCc3cccnc3)cc21` the cytotoxicity was -0.2% (inactive).
For `CCC(=O)Oc1ccc(-c2nc(-c3cccnc3)no2)cc1`, the cytotoxicity was -4.4% (inactive).
In the case of `OC(Cn1cncn1)c1ccc(Cl)cc1Cl` (centres undefined), the cytotoxicity is reported as 1.1% (inactive).
In the case of `Cc1[nH]nc2c1C1(CCN(Cc3ccccc3)CC1)C(C#N)=C(N)O2`, the cytotoxicity is reported as -9.5% (inactive).
In the case of `COc1ccc(N(CC(=O)N2CCc3ccccc3C2)S(=O)(=O)c2c(C)[nH]c(=O)[nH]c2=O)cc1`, the cytotoxicity is reported as -21.6% (inactive).
With `Cc1c(C(=O)Nc2ccc(F)cc2)oc2ccc(S(=O)(=O)N3CCC4(CC3)OCCO4)cc12` the cytotoxicity was 11.5% (inactive).
In the case of `COC(=O)C1=C(C)NC(=O)CC1c1ccc(C(=O)OC)cc1` (centres undefined), the cytotoxicity is reported as 5.9% (inactive).
With `C=CCc1cccc(/C=N/c2ncn[nH]2)c1O` the cytotoxicity was 4.1% (inactive).
In the case of `Cn1c(=O)c(C(=O)NC2CCCCCCC2)c(O)c2ccccc21`, the cytotoxicity is reported as 9.6% (inactive).
For `c1ccc(CNc2nc3ccccc3[nH]2)cc1`, the cytotoxicity was -11.8% (inactive).
For `CCCc1[nH]nc2c1C(c1ccncc1)C(C#N)=C(N)O2` (centres undefined), the cytotoxicity was 6.1% (inactive).
For `O=C(c1cc(-c2ccncc2)nc2ccccc12)N1CCN(c2ccccn2)CC1`, the cytotoxicity was 56.1% (active).
With `O=c1oc2ccc3ccccc3c2cc1-c1nnc(-c2ccccc2)o1` the cytotoxicity was 13.4% (inactive).
For `O=C1CC(=O)N(Cc2cccs2)C(=O)N1`, the cytotoxicity was -15.3% (inactive).
For `Cc1nc(NC2=NCN(C3CCCCC3C)CN2)nc2ccccc12` (centres undefined), the cytotoxicity was -2.8% (inactive).
In the case of `Nc1ccc(-c2nc3ccccc3[nH]2)cc1`, the cytotoxicity is reported as -5.6% (inactive).
With `Cc1ccc(Nc2nc(N3CCOCC3)nc(N3CCOCC3)n2)cc1` the cytotoxicity was 8.7% (inactive).
In the case of `CC(=O)Nc1c(O)n(C)c2ccccc12`, the cytotoxicity is reported as -20.2% (inactive).
With `COc1cc(Cl)c(S(=O)(=O)n2cnc(C)c2)cc1Cl` the cytotoxicity was -0.2% (inactive).
For `CC1(C)Cc2c(C#N)c(SCCOc3ccccc3)nc(N3CCOCC3)c2CO1`, the cytotoxicity was 59.4% (active).
In the case of `CC(C)N1CC=C2C(C#N)=C(N)C(C#N)(C#N)C(c3ccccc3)C2C1` (centres undefined), the cytotoxicity is reported as 12.8% (inactive).
For `O=C(Nc1ccc(N2CCOCC2)c(Cl)c1)c1cccc(F)c1`, the cytotoxicity was 16.4% (inactive).
For `CCC(=O)Nc1cc(C(=O)NCC2CCCN2CC)c(OC)cc1N(C)C` (centres undefined), the cytotoxicity was -2.6% (inactive).
For `CN1CCN(Cc2c(O)ccc3c(=O)c(Oc4ccccc4Cl)c(C(F)(F)F)oc23)CC1`, the cytotoxicity was -17% (inactive).
With `CCOC(=O)c1ccc(Oc2cc(C)nc(SC)n2)cc1` the cytotoxicity was 50.9% (active).
For `CCOc1cc(C#N)c(NC(=O)c2cccnc2)cc1OCC`, the cytotoxicity was 51.5% (active).
In the case of `Cc1cccc(OCC(=O)Nc2cc(C)ccc2O)c1`, the cytotoxicity is reported as -6% (inactive).
With `C(=C\c1ccccc1)/CN1CCN(C(c2ccccc2)c2ccccc2)CC1` the cytotoxicity was 13% (inactive).
With `CC(C)OCCCNc1ncnc2c1cnn2-c1ccccc1` the cytotoxicity was 26.6% (inactive).
With `COc1cc(NS(=O)(=O)c2ccc(OC)c(C)c2C)c(OC)cc1Cl` the cytotoxicity was 60.7% (active).
In the case of `CC(NC(=O)Cn1cnc2c1c(=O)n(C)c(=O)n2C)c1ccccc1` (centres undefined), the cytotoxicity is reported as -1.6% (inactive).
For `COc1ccccc1N(CC(=O)Nc1ccc2c(c1)OCO2)S(=O)(=O)c1ccccc1`, the cytotoxicity was 7.5% (inactive).
For `Cc1ccc(O)c(C(=O)c2cnc3c(c2)CN(CCC(C)C)C(=O)N3)c1`, the cytotoxicity was -5.5% (inactive).
With `C[C@]12CC[C@@H]3c4ccc(O)cc4CC[C@H]3[C@@H]1CCC2=O` the cytotoxicity was 12.1% (inactive).
For `Cc1oc(-c2cccc(Cl)c2)nc1CN1CCC(C(=O)N2CCN(c3ccccn3)CC2)CC1`, the cytotoxicity was 15.5% (inactive).
In the case of `O=C1C2C3C=CC(C3)C2C(=O)N1c1n[nH]c(CCc2ccccc2)n1` (centres undefined), the cytotoxicity is reported as 0.1% (inactive).
With `CCOc1cc(S(=O)(=O)n2c(C)nc3ccccc32)ccc1F` the cytotoxicity was 2.2% (inactive).
